This is an account of results in PubChem BioAssay.

Experiment [1] in a line: HepG2 liver cancer cell viability effects, profiling panel, resazurin fluorescence, 24 h, PK04 Diversity Set (AID 1172). Note: test concentration not given here. The note with it: higher = more signal.
Experiment [2] is described as follows: basal S. cerevisiae growth modulation, no modifier, primary screen, OD600, strain BY4716, 24 h, basal condition (AID 1173). To be noted: OD600, 24 h, higher = more signal, called active from +8 up or from −8 down.
Experiment [3] in a line: MM1S myeloma cell viability, profiling panel, resazurin fluorescence, basal, 24 h, PK04 Diversity Set (AID 1174). Note: test concentration not given here. To be noted: higher = more signal, called active from +8 up or from −8 down.
Experiment [4] addresses Dihydroorotate dehydrogenase (quinone), mitochondrial (Plasmodium falciparum (isolate 3D7)) (UniProt Q08210). The experiment can be described thus: PfDHODH enzyme inhibitors, primary screen, biochemical, C-terminal His tag, absorbance 600 nm (AID 1175).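 Note: recombinant parasite enzyme with a five histidine tag at its C terminus; test concentration not given here.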 The note with it: DCIP absorbance 600 nm, higher = more signal, called active from +8 up or from −8 down.
Experiment [5] is described as follows: P. aeruginosa biofilm formation inhibitors, primary screen, strain PAO1, LB-PBS medium, absorbance 600 nm (AID 1176). Note: test concentration not given here. The note with it: P. aeruginosa PAO1 growth/biofilm, A600, 12 h; higher = more signal.
A short description of experiment [6]: S. cerevisiae RM11-1a growth modifiers, primary screen, strain RM11-1a, OD600, basal, 24 h (AID 1177).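 Note: cultures grown under basal conditions with no added stressor; test concentration not given here.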 The note with it: OD600, 24 h, higher = more signal, called active from +8 up or from −8 down.
A short description of experiment [7]: E. coli acrAB mutant growth effects, primary screen, E. coli filamentation inducers, strain DRC39, OD650, 24 h (AID 1178).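 Note: growth measured as culture turbidity by optical density at 650 nm; test concentration not given here.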 The note with it: higher = more signal, called active from +8 up or from −8 down.
Experiment [8] can be described thus: E. coli acrAB mutant growth effects, primary screen, E. coli filamentation inducers, strain DRC39, OD650, 48 h (AID 1179).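 Note: screen aims at cell division blockers that make cells filament.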 To be noted: E. coli DRC39 delta-acrAB growth, higher = more signal, called active from +8 up or from −8 down.
Experiment [9] is described as follows: RPMI8226 myeloma cell viability, profiling panel, resazurin fluorescence, basal, 24 h, PK04 Diversity Set (AID 1180).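 Note: RPMI8826 multiple myeloma cell line at 5000 cells per well; test concentration not given here.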 To be noted: higher = more signal.
For experiment [10], the target named is E3 ubiquitin-protein ligase XIAP (Homo sapiens) (UniProt P98170). The experiment can be described thus: XIAP binders, primary screen, biophysical, small-molecule microarray, fluorescence 635 nm (AID 1181).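 Note: score merges 667 nm emission and signal to noise over triplicate slides.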 To be noted: small-molecule microarray binding, higher = more signal.
Chain of E3 ubiquitin-protein ligase XIAP (Homo sapiens) (P98170 whole entry, looked up): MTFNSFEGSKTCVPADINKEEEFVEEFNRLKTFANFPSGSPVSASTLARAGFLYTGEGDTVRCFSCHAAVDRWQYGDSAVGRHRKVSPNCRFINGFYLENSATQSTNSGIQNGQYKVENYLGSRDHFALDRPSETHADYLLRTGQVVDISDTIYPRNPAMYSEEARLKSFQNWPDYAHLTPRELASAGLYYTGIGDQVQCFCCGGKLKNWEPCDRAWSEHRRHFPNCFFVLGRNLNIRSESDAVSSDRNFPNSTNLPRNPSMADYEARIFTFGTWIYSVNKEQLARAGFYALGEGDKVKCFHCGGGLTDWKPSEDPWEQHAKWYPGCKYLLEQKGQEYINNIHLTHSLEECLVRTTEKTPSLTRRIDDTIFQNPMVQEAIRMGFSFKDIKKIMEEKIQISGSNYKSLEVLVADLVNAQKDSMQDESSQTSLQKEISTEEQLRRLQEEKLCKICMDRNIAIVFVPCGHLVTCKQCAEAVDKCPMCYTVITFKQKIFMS

Active and inactive are the calls of the source. Unless noted, the rule behind the calls is not given here.

Chain of Dihydroorotate dehydrogenase (quinone), mitochondrial (Plasmodium falciparum (isolate 3D7)) (Q08210 whole entry, looked up): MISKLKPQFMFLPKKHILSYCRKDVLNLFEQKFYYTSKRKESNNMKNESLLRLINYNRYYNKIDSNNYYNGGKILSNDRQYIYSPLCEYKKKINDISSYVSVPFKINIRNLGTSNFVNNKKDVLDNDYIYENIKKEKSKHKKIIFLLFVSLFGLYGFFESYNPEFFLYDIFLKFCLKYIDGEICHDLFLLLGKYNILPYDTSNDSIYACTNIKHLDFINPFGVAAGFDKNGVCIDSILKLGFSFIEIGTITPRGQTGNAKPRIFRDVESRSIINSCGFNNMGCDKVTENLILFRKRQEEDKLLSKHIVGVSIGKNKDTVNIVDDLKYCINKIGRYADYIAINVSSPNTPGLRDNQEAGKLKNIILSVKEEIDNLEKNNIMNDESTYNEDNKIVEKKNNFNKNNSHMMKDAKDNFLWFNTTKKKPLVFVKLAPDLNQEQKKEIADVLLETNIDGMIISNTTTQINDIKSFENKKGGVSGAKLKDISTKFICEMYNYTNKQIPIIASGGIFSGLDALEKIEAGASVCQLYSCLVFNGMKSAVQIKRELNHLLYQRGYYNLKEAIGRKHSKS

In the case of `COC(=O)[C@H](C)NC(=O)CCC1CC(OC(=O)NCCc2ccc(F)cc2)CC2(CCCC(COC(=O)NCCC(C)C)O2)O1` (stereo not given in full), the z-score in experiment [1] is -0.666; in [2], -1.27 (inactive); in experiment [3], 0.711 (inactive); in experiment [5] it was 0.675 (inactive); in experiment [6], -1.15 (inactive); in experiment [7], 0.29 (inactive). Further, the z-score in experiment [8] was -0.947 (inactive); in experiment [9], 0.967. The composite z-score in experiment [4] is -2.05 (inactive); in experiment [10], -0.102.

With `CCC(=O)[C@@]1(O)C(=O)N2C(=C3C(=O)OCC[C@@H]31)N(Cc1ccccc1)C(C)=C(C(=O)OC)[C@H]2c1ccccc1`, the z-score in experiment [1] was -0.207; in experiment [2], -0.235 (inactive); in experiment [3], 0.327 (inactive); in [5], 0.936 (inactive); in experiment [6], 0.273 (inactive); in experiment [7], 0.533 (inactive). For the same molecule, the z-score in experiment [8] is -0.247 (inactive); in experiment [9], -0.557. Besides, the composite z-score in experiment [4] was -1.41 (inactive); in experiment [10], -0.175.

For `CCCCC#C[C@@H]1C=C[C@H](Oc2cc(OC)c(OC)c(OC)c2)[C@@H](COC(=O)OCC)O1`, the z-score is -0.826 in [1]; -0.535 (inactive) in experiment [2]; -1.03 (inactive) in experiment [3]; 0.806 (inactive) in [5]; 0.628 (inactive) in [6]; 1.02 (inactive) in [7]. Also, the figures for the z-score in [8] and in [9] were 0.751 (inactive) and -0.65, respectively. In addition, the composite z-score in experiment [4] is -1.48 (inactive); in experiment [10], -0.113.

As for `CCN1C(=O)[C@H]2[C@H]3[C@H](O)[C@H](O)CC(=NO[C@@H](C)c4cn([C@H](CO)Cc5ccccc5)nn4)[C@@H]3CC[C@H]2C1=O`, the z-score is -0.817 in experiment [1]; 0.833 (inactive) in experiment [2]; -0.866 (inactive) in [3]; 0.135 (inactive) in [5]; 0.47 (inactive) in experiment [6]; 0.121 (inactive) in experiment [7]. Further, the z-score was -0.336 (inactive) in experiment [8] and -0.504 in [9]. The composite z-score in experiment [4] was -0.642 (inactive); in [10] it was 0.0451.

With `CO[C@H]1COC(=O)[C@@H](C)COC(=O)[C@H](COCc2ccccc2)NC(=O)CC=C[C@H]1C`, the z-score in [1] was -0.238; in experiment [2], -1.58 (inactive); in [3] it was 0.671 (inactive); in experiment [5] it was -0.543 (inactive); in experiment [6], 0.085 (inactive); in experiment [7], 1.05 (inactive). Further, the z-score was -0.997 (inactive) in [8] and 0.267 in experiment [9]. In addition, the composite z-score in experiment [4] was 0.604 (inactive); in experiment [10], 0.227.

As for `COC(=O)CC=C[C@@H](C)[C@@H](C=NO[C@@H](C)c1cc(-c2c(C)cc(C)cc2C)no1)NS(=O)(=O)c1ccc(C)cc1`, the z-score is 0.245 in [1]; -0.358 (inactive) in experiment [2]; -0.019 (inactive) in experiment [3]; -0.998 (inactive) in experiment [5]; -0.2 (inactive) in experiment [6]; -1.1 (inactive) in [7]. For the same molecule, the z-score is -1.55 (inactive) in [8] and -0.33 in [9]. The composite z-score in experiment [4] is -2.27 (inactive); in experiment [10], -0.169.

As to `C[C@H]1CC[C@H]2C(=O)OC(CO)CN2[C@@H]1c1ccc(Br)cc1` (stereo not given in full), the z-score was 0.228 in experiment [1]; -1.23 (inactive) in experiment [2]; -0.0363 (inactive) in experiment [3]; 0.967 (inactive) in experiment [5]; -0.373 (inactive) in [6]; -0.472 (inactive) in experiment [7]. Further, the z-score was -0.304 (inactive) in experiment [8] and 0.979 in [9]. Further, the composite z-score in experiment [4] is -0.0747 (inactive); in [10], 0.213.

In the case of `O=C(NN=C1C[C@@H](O)[C@@H](O)[C@@H]2[C@@H]3C(=O)N(C[C@@H]4CCCO4)C(=O)[C@@H]3CC[C@@H]12)OCc1ccccc1`, the z-score in [1] was 0.0986; in experiment [2] it was -0.485 (inactive); in experiment [3], 0.169 (inactive); in [5], 0.328 (inactive); in [6], -1.49 (inactive); in experiment [7] it was -0.0573 (inactive). Further, the z-score in experiment [8] was 0.118 (inactive); in experiment [9], -0.111. The composite z-score is -2.17 (inactive) in experiment [4] and 0.0623 in [10].

`COC(=O)[C@H](C)NC(=O)CCC1CC(OC(=O)NCc2ccc3c(c2)OCO3)CC2(CCCC(COC(=O)NCc3cccc(C(F)(F)F)c3)O2)O1` (stereo not given in full): the z-score in experiment [1] was -0.443; in [2], -0.817 (inactive); in [3] it was 0.374 (inactive); in experiment [5] it was 0.484 (inactive); in experiment [6] it was -0.476 (inactive); in experiment [7] it was 0.298 (inactive). Further, the z-score is 0.079 (inactive) in experiment [8] and 0.459 in [9]. The values for the composite z-score in experiment [4] and in [10] were -0.303 (inactive) and 0.0566, respectively.

In the case of `Cn1c(=O)n2n(c1=O)[C@H]1[C@H](O)[C@@H]3O[C@@H]3C(=O)[C@H]1CC2`, the z-score was -0.12 in experiment [1]; 0.243 (inactive) in [2]; -0.871 (inactive) in experiment [3]; -0.343 (inactive) in experiment [5]; 0.723 (inactive) in experiment [6]; 0.463 (inactive) in [7]. The z-score in experiment [8] is 0.166 (inactive); in experiment [9], -0.52. The composite z-score was 0.438 (inactive) in experiment [4] and 0.0799 in [10].

Take `CC(CCN1CCCc2nc(C)c(C)cc21)=NOC(C)CN1CCCCc2nc(C)c(C)cc21` (stereo not given): the z-score is -0.0007 in experiment [1]; 1.38 (inactive) in experiment [2]; -0.221 (inactive) in [3]; 1.3 (inactive) in [5]; 1.02 (inactive) in [6]; 0.315 (inactive) in experiment [7]. For the same molecule, the z-score in [8] was -0.554 (inactive); in experiment [9], 0.347. Also, the values for the composite z-score in [4] and in experiment [10] were 0.131 (inactive) and 0.593, respectively.

Turning to `COC(=O)[C@H](C)NC(=O)CCC1CC(OC(=O)NCCc2ccc(F)cc2)CC2(CCCC(COC(=O)NCc3cccc(C(F)(F)F)c3)O2)O1` (stereo not given in full), the z-score in experiment [1] was -0.0701; in experiment [2] it was 1.05 (inactive); in experiment [3] it was 0.045 (inactive); in [5], 0.59 (inactive); in experiment [6], 0.744 (inactive); in [7], 0.696 (inactive). Further, the figures for the z-score in experiment [8] and in experiment [9] were 0.602 (inactive) and 0.436, respectively. For the same molecule, the composite z-score in experiment [4] is -0.302 (inactive); in [10], 0.103.
